Compound activity as filed in PubChem BioAssay.
A selection: hits, their analogues and other compounds. The true share with any hit is near 0.37%.
HRas wt GTP bind – modulators of GTP binding to human HRas wildtype; GTP binding activity, % at 10 µM; P01112; AID 759; actives 0.14% (n = 190,000); GST-Ras wt beads, Bodipy-FL-GTP binding, flow cytometry; actives lie on both sides;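 active = GTP binding activity at least 20% away from the 100% baseline, either lowered as inhibitor or raised as activator; inconclusive = flagged as likely green fluorescent, judged across all proteins in the well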;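 also: 0% = unlabeled GTP competition control and 100% = no-compound control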
Target sequence (P01112 whole entry, looked up): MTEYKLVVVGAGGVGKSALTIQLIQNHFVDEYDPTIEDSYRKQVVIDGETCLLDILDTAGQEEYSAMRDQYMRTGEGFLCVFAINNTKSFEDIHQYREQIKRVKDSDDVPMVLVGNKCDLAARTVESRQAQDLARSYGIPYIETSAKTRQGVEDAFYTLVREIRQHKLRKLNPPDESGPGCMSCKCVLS
Rab2A wt mod – changes GTP binding to wildtype dog Rab2A, up or down; P61105; GST-Rab2 wt beads, Bodipy-GTP binding, flow cytometry; GTP binding activity, % at 10 µM; actives 0.19% (n = 190,000);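 active = GTP binding activity at least 20 points away from 100%, either lowered or raised; inconclusive = signal likely due to the compound's own green fluorescence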;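 also: 0% = beads with excess unlabeled GTP and 100% = no-compound control corrected for plate trend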
Rac1 wt modul – alters GTP binding to wildtype human Rac1; P63000; GST-Rac1 beads, fluorescent GTP binding, flow cytometry; actives lie on both sides; 0 = cold GTP competed, 100 = untreated; GTP binding activity (% of control), % at 10 µM; actives 0.27% (n = 190,000); AID 757;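 active = GTP binding activity at least 20 points away from the 100% control level, either lower or higher; inconclusive = compound flagged as likely green fluorescent, judged across all proteins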
Cdc42 wt – changes GTP binding to wildtype human Cdc42; percent activity (GTP binding), % at 10 µM; actives 0.2% (n = 190,000); GST-Cdc42 beads, Bodipy-GTP binding, flow cytometry; actives lie on both sides; P60953; AID 761;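 active = percent activity GTP binding at least 20 points away from the 100% baseline, either down as inhibitor or up as activator; inconclusive = compound flagged as likely green fluorescent from well-wide comparison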;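 also: median bead fluorescence of bound Bodipy-FL-GTP at 100 nM; 0% = excess unlabeled GTP control and 100% = no compound control; below 100% means less GTP binding so inhibitor and above means activator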
Target sequence (P60953 whole entry, looked up): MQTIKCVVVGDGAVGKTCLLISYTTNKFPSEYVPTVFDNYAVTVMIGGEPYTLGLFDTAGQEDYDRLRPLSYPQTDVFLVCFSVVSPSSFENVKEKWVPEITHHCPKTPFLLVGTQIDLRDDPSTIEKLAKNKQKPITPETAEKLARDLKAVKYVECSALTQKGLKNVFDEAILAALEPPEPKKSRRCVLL
Rac1 act GTP bind – modulators of GTP binding to human Rac1 activated mutant | GST-Rac1 activated beads, fluorescent GTP binding, flow cytometry; actives lie on both sides; 100% means binding = to untreated wells | percent activity (GTP binding), % at 10 µM | actives 0.11% (n = 190,000) | AID 764;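 active = GTP binding at least 20 percentage points away from the 100% baseline, in either direction, so actives lie on both sides; inconclusive = Compound likely fluorescent itself, or too few beads counted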
Rab7 wt modul – alters GTP binding to wildtype dog Rab7 | GST-Rab7 beads, fluorescent GTP binding, flow cytometry; actives lie on both sides; untreated = 100%, excess cold GTP = 0% | GTP binding activity (percent of control), % at 10 µM | actives 0.055% (n = 190,000) | AID 758;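 active = fluorescent GTP binding to Rab7 beads changed by at least 20 points from the 100% baseline, either direction, mostly lower; inconclusive = compound itself probably fluorescent, or too few beads counted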;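 also: median green fluorescence of bound Bodipy-FL-GTP per Rab7 bead population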
* hit, by the source's call; u = inconclusive; [ ] = another dose, or the depositor's remark.

SMILES	HRas wt GTP bind	Rab2A wt mod	Rac1 wt modul	Cdc42 wt	Rac1 act GTP bind	Rab7 wt modul
COCCOC(=O)c1c(C)n(C)c2ccc(OC(=O)c3ccco3)cc12	103	103	106	103	100	102
O=C(C1CCN(c2ncnc3c2sc2cccc(F)c23)CC1)N1CCOCC1	100	98	103	103	99	100
COc1ccc(-c2nnc3ccc(SCC(=O)Nc4cc(C)on4)nn23)cc1OC	95	97	93	93	92	107
Cc1sc2ncn(CC(=O)NCCc3ccccc3)c(=O)c2c1C	103	103	100	104	98	99
Cc1ccc(-n2c(SCc3cc(=O)n4ccsc4n3)nnc2-c2cccnc2)c(C)c1	109	118	163*[activator]	146*[activator]	120*[activator]	108
O=C(O)C1CC=CCC1C(=O)NNS(=O)(=O)c1ccccc1 (stereo unspecified)	99	99	99	96	97	102
Cc1cccc(NC(=O)NC2CC3CCC(C2)N3Cc2ccco2)c1 (stereo unspecified)	99	97	98	95	94	100
O=C(Nc1cccc(-c2ccc3nncn3n2)c1)c1ccco1	85	87	77*	86	89	91
CCC(OC(=O)c1cc2sccc2n1C)C(=O)NCc1ccco1 (stereo unspecified)	44*	36*	37*	40*	37*	22*
CCOc1ccc2nc(SCC(=O)N3c4ccccc4Sc4ccccc43)c(C#N)cc2c1	102	100	105	100	100	102
O=C(CCc1ccc(S(=O)(=O)NCCc2ccccc2)cc1)Nc1ccc2c(c1)OCO2	39*	34*	33*	35*	35*	24*
CS(=O)(=O)N1CCN(c2ccccc2NC(=O)C(c2ccccc2)c2ccccc2)CC1	101	99	104	100	96	100
COc1ccc2c3c(cccc13)C(=O)N(O)C2=O	84	82	79*	91	90	89
N#Cc1cc([N+](=O)[O-])ccc1NC(=O)COC(=O)CCC1CCCCC1	86	91	81	82	84	101
CCC(C)N1CNc2c(c(=O)[nH]c(=S)n2-c2cccc(C)c2)C1 (stereo unspecified)	98	98	100	96	98	101
O=C(COc1ncnc2cc([N+](=O)[O-])ccc12)NC(=O)NC1CCCCC1	85	79*	75*	80	89	90
Cc1cccc(NCC(O)Cn2cnc3c2c(=O)n(C)c(=O)n3C)c1 (stereo unspecified)	114	115	107	116	104	106
Cc1ccc(S(=O)(=O)N2CC3(C)CN(S(=O)(=O)c4ccc(C)cc4)CC(C)(C2)C3O)cc1 (stereo unspecified)	101	100	108	126*[activator]	101	104
CCOc1cc(C2c3c(-c4ccccc4)n[nH]c3C(=O)N2c2ccc(C(=O)O)cc2)ccc1O (stereo unspecified)	85	79*	59*	79*	74*	94
CC1CCCN(c2ccc3nc4ccccc4c(=O)n3n2)C1 (stereo unspecified)	80	81	78*	84	87	96
COc1cccc2c(SCC(=O)N/N=C/c3ccccc3)cc(C)nc12	94	97	96	99	95	99
Cc1ccc(-n2c(SCC(N)=O)nnc2-c2cccnc2)c(C)c1	101	104	107	102	100	105
CCCCNS(=O)(=O)c1ccc(NC(=O)Cc2ccc(OC)cc2)cc1	96	95	98	94	95	93
Cn1c(C(=O)OCC(=O)NCc2ccco2)cc2sccc21	99	100	105	101	99	98
COc1cc2[nH]c(=S)nc(NCc3ccccn3)c2cc1OC	83	82	76*	83	88	95
SMILES	HRas wt GTP bind	Rab2A wt mod	Rac1 wt modul	Cdc42 wt	Rac1 act GTP bind	Rab7 wt modul
Cc1nn(C)cc1CNC(=O)C1C2CCC(O2)C1C(=O)O (stereo unspecified)	99	100	104	100	102	97
O=C1/C(=C\c2ccc(-c3ccccc3Cl)o2)SC(=S)N1CC1CCCO1 (stereo unspecified)	55*	62*	59*	63*	59*	68*
Cc1noc2ncnc(N3CCN(c4cccc(Cl)c4)CC3)c12	94	93	96	90	94	95
CN1CCN(c2ccccc2NC(=O)c2ccc(-c3cccc([N+](=O)[O-])c3)o2)CC1	107	106	123*[activator]	108	107	106
CCn1c(=N)c(S(=O)(=O)c2ccccc2)cc2c(=O)n3ccccc3nc21	91	89	87	88	94	95
O=C(O)c1cccc(Oc2ccc([N+](=O)[O-])cc2)c1	117	121*[activator]	141*[activator]	127*[activator]	120*[activator]	115
COc1cccc(NC(=O)COC(=O)/C=C/c2ccc(Cl)cc2Cl)c1	82	79*	77*	79*	80	86
Cc1cc2nc(/C(C#N)=C/c3ccncc3)[nH]c2cc1C	92	94	86	87	89	96
CCCc1ccc(-c2cc(NC(=O)CSc3n[nH]c(N)n3)n(-c3ccccc3)n2)cc1	103	104	100	102	101	102
COc1ccccc1OCCn1cc(C#N)c2ccccc21	100	103	107	103	97	97
CCc1cccc(C)c1NC(=O)COC(=O)c1ccc2c(c1)S(=O)(=O)c1ccccc1C2=O	97	95	98	98	99	100
Cc1ccc(-c2nnc3c4ccccc4c(C)nn23)cc1S(=O)(=O)N1CCN(CCO)CC1	85	79*	88	82	95	86
COc1ccccc1Nc1nc(-c2c(C)nc3ncccn23)cs1	62*	62*	63*	66*	79*	82
COc1ccc(CC2(CO)CCN(S(=O)(=O)c3sccc3C)CC2)cc1	61*	66*	58*	63*	57*	66*
CCNC(=O)COC(=O)COc1ccc(Cl)cc1C	101	102	105	102	100	98
O=C(Nc1cc2cc([N+](=O)[O-])ccc2oc1=O)c1cccs1	96	94	95	96	97	94
Fc1ccccc1NC(=S)N/N=C/c1ccccc1Br	103	101	104	102	100	101
Cn1cc(C(=O)N2CCc3ccccc3C2)c(=O)c2cc(S(=O)(=O)N3CCCCC3)ccc21	111	111	121*[activator]	110	103	104
COc1cc2[nH]c(=S)nc(NCCc3ccc(S(N)(=O)=O)cc3)c2cc1OC	35*	37*	40*	32*	61*	81
c1ccc2c3c([nH]c2c1)C(C1CCCCC1)N(Cc1ncc[nH]1)CC3 (stereo unspecified)	95	95	96	94	95	95
Cn1cc(Br)c(C(=O)N/N=C/c2cccc(OC3CSC3)c2)n1	102	102	104	99	101	100
